Compounds with a hit are over-represented: about 2.5% of the library has one in this group of screens.
TDP-43 yeast inh: rescues yeast growth from TDP-43 toxicity. TDP-43 expressing yeast growth rescue, BacTiter-Glo, 24 h. Potency, µM (doses to about 46.1 µM), inactives show top-dose growth rescue (activation), actives largely listed as activators. 410,000 tested, 1.8% active; also: potency is read from the fitted curve at half-maximal effect; % of control where 0% means no effect; nearly all actives have a fitted effect of over 50% in size
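Galactose-induced TDP-43 yeast, OD600=0.02, compound pinned; 24 hr, 30 deg C; BacTiter-Glo luminescence for growth. Inhibitors of TDP-43 toxicity read as activators.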
aSyn yeast inh: rescues yeast growth from alpha-synuclein toxicity; Potency, µM (doses to about 46.1 µM), for the others: top-dose growth rescue (activation), actives largely listed as activators; Yeast expressing alpha-synuclein, growth rescue, BacTiter-Glo, 24 h; 370,000 tested, 0.14% active; also: potency is read from the fitted curve at half-maximal effect; % of control where 0% means no effect; nearly all actives have a fitted effect of over 65% in size
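Readout is rescue of growth in alpha-synuclein-expressing yeast, so inhibitors of toxicity appear as activators. Growth after 24 hr at 30 deg C in galactose medium is quantified by luminescence.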
CCT chaperon mod: cytosolic chaperonin activity modulation. purified chaperonin ATPase assay, HTRF ADP detection, 30 min. AID 651819. activity change, % (concentration not given with the values), hits read low. 360,000 tested, 0.3% active; in the data active = activity change below about -30%; also: % is scaled to controls: 0 for no effect and ±100 for the full control effect
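Nucleotide hydrolysis assay: TRiC at 20–40 nM final (set by batch activity) with 10 uM ATP, 30 min at 37 °C, in presence of 76 uM compound. Detection by competitive ADP HTRF, 30 min ambient.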
Apoferritin bind: candidate novel general anesthetic via apoferritin binding; P02791; apoferritin/1-aminoanthracene competitive binding, fluorescence; Potency, µM (highest dose often 77.5 µM), without a hit: at the highest dose activity change, negative = displacement, most hits filed as inhibitors; 350,000 tested, 0.074% active; AID 485281; also: potency is read from the fitted curve at half-maximal effect; % is scaled to controls: 0 for no effect and ±100 for the full control effect; nearly all actives have a fitted effect of over 20% in size
Target sequence (P02791 2-175 limits assumed): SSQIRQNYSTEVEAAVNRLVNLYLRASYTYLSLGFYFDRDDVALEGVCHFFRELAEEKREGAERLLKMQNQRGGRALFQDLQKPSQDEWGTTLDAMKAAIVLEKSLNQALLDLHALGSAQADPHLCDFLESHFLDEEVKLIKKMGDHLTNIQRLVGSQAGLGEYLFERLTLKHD
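In PBS, apoferritin at 10 uM is loaded with 1-AMA from a 50% saturated solution. After 10 min of compound exposure at ambient temperature, reduced 535 nm fluorescence indicates probe displacement.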
Mito fusion act: mitochondrial division inhibition or fusion activation. AID 485298. S. cerevisiae fusion-defective mutant growth rescue, CellTiterGlo 48 h. Potency, µM (top dose mostly 46.1 µM), for inactives: at the highest dose growth rescue (activation), actives largely listed as activators. 320,000 tested, 0.23% active; also: potency is read from the fitted curve at half-maximal effect; % of control where 0% means no effect; nearly all actives have a fitted effect of over 45% in size
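Growth-rescue viability read-out: after 48 h at the non-permissive 37C in glycerol/ethanol YPEG, yeast mitochondrial fusion mutants are measured by CellTiterGlo luminescence; compounds (23 nl pinned per well) restoring growth score as division inhibitors or fusion activators.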
pAkt inh: Akt phosphorylation inhibition; Neuro2A IGF-stimulated pAkt S473 HTRF, 20 min; hits give low values; activity change, % for hits at 50 µM; 360,000 tested, 0.32% active; AID 651550; in the data active = activity change below about -80%; inconclusive = mostly about -51% to -80%; also: % is scaled to controls: 0 for no effect and ±100 for the full control effect
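Neuro2A cells (4,500/well, DMEM with 0.5% FBS) were treated with compound at a single 50 µM final concentration, stimulated with 6 nM IGF for 20 min at 37 °C, and lysed. Phospho-Akt Ser473 was read by HTRF as 665/615 ratio ×10^4.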
* = called active by the depositor; i = inactive; ? = inconclusive; . = no result shown. Unless noted, calls follow the shape of the dose curve; as a rule, active = well fitted curve in the direction sought with a large enough effect; inconclusive = small, poorly fitted or top-dose-only effect, or another doubt; inactive = no such curve, though single readings can be large; an effect the other way counts as inactive or inconclusive.

SMILES	TDP-43 yeast inh	aSyn yeast inh	CCT chaperon mod	Apoferritin bind	Mito fusion act	pAkt inh
COc1ccc(C2C(C(=O)c3ccco3)=C(O)C(=O)N2CCOCCO)cc1OC (centres undefined)	-7%	2%	0	-15%	-1%	-85%*
CCOC(=O)CNC(=O)N1CCN(S(=O)(=O)c2ccc3c(ccn3C)c2)CC1	-1%	-5%	.	-4%	.	.
CCn1cc(C(=O)OCC(=O)OC2CC(C)CCC2C(C)C)c(=O)c2ccc(C)nc21 (centres undefined)	22µM*	0%	-1	-19%	17%	i
Cc1ccc(Cl)cc1N1CCN(Cc2nc3c(c(=O)[nH]c(=O)n3C)n2Cc2ccccc2F)CC1	11µM*	-1%	0	-8%	19%	i
O=C(C1CCCN(c2ncnc3c2nc2n3CCCCC2)C1)N1CCN(c2ccccc2)CC1 (centres undefined)	?	0%	1	-15%	2%	i
CC(=O)C[n+]1cccc2cc(Cl)ccc21	.	7%	.	.	.	.
CCCCn1nc(NC(=O)CC)c2cc3cc(OC)ccc3nc21	11µM*	0%	-1	43%	?	i
O=C(NCc1csc(-c2ccccc2)n1)c1cc(F)cc2c1OCOC2	13µM*	6%	-8	-16%	11%	i
COc1ccc(/C=C(/C(=O)c2cccs2)N2C=CC=CC2=C(C#N)C#N)cc1	?	18µM*	0	-17%	6%	i
O=C(COC(=O)C12CC3CC(CC(O)(C3)C1)C2)NCc1ccco1	.	-4%	.	.	.	.
COCc1cc(S(=O)c2ccc(Cl)cc2)nc(C)n1 (centres undefined)	15%	-17%	-3	-12%	-3%	i
Cc1nc(NCCc2ccc(F)cc2)c2nnn(Cc3ccccc3)c2n1	-6%	2%	-1	-15%	-8%	i
O=C(NCc1ccco1)c1ccc(C(=O)NCc2ccco2)cc1	13%	-3%	-4	.	.	i
Cc1ccc(-c2cc(C3C4C=CCC(C)C4C(=O)N3Cc3ccccc3)ccc2F)cc1 (centres undefined)	.	.	.	59%	.	.
Oc1ccc2ccccc2c1CNc1ccc(Br)cn1	20µM*	1%	-2	0%	3%	i
Cc1ccc(C)c(NC(=S)NNc2ccc(F)cc2F)c1	13µM*	-3%	-1	-4%	-18%	i
CCC1CCCCN1S(=O)(=O)c1ccc(NC(=O)c2cccs2)cc1 (centres undefined)	-14%	0%	-1	-18%	16µM*	.
O=C(Nc1ccnn1C1CCN(CC2CC=CCC2)CC1)c1ccccc1 (centres undefined)	-12%	-9%	-54*	-15%	1%	.
COc1cc(OC)c2c(c1C(CCN1CCCC(C)C1)c1ccc(N(C)C)cc1)OC(=O)CC2c1ccc(N(C)C)cc1 (centres undefined)	.	.	.	-9%	.	.
Cc1ccc(Cl)cc1N1CCN(C(=O)CSc2nnc3n2C(C)(C)Cc2ccccc2-3)CC1	?	6%	-8	-5%	16µM*	i
CCOC(=O)[C@]12CCCC=C1N(CCC1=CCCCC1)C(=O)[C@H](CC(=O)NCC1CCCCC1)C2	22µM*	-7%	.	.	.	i
CC(C)(C)OC(=O)N1CCC(c2c(C(=O)NCc3cccs3)cnn2-c2cccc(F)c2)CC1	?	.	.	-6%	.	.
CCCN1CNc2c(c(=O)[nH]c(=S)n2CCc2ccc(C)c(C)c2)C1	.	-12%	.	.	.	.
NS(=O)(=O)c1ccc(NC(=O)c2cnn3c2NC(=C2CC2)C=C3C(F)F)cc1	.	2%	.	.	.	.
CCOc1ccc(C(=O)CCC(=O)N2CCN(S(=O)(=O)c3cccc(F)c3)CC2)cc1	3%	6%	-49*	.	7%	i
SMILES	TDP-43 yeast inh	aSyn yeast inh	CCT chaperon mod	Apoferritin bind	Mito fusion act	pAkt inh
O=C(CSc1ncc(-c2ccccc2)[nH]1)Nc1cccc(Br)c1	23%	.	.	?	.	.
Cc1ccc2c(C(=O)CNC3=NCCS3)c(C)[nH]c2c1	.	-4%	.	.	.	.
Cc1csc2nc(COc3cccc(NC(=O)c4ccccc4F)c3)cc(=O)n12	-1%	.	.	-7%	.	.
Cc1cccn2c(=O)c(C=O)c(Cl)nc12	10µM*	21%	-2	6%	-5%	i
CCCCCCOc1ccc(NC(=O)CC2C(=O)N(CC)C(=S)N2Cc2ccco2)cc1 (centres undefined)	?	14µM*	2	-8%	-17%	i
COc1ccccc1NC(=O)C1=C(C)Nc2nc(SCc3ccccc3)nn2C1c1cccc(O)c1 (centres undefined)	13%	.	.	3%	.	.
COC(=O)c1ccc(Nc2nc(-c3ccc(C)cc3)nc3ccccc23)cc1	14µM*	.	.	61%	.	.
CCn1cc(C(=O)NCc2ccccc2)c(=O)c2cc(S(=O)(=O)N3CCOCC3)ccc21	9%	.	.	-8%	.	.
CC(C)c1cc(-c2nc(-c3cccc(Cl)c3)no2)n[nH]1	6%	.	.	?	.	.
Cc1cccc(-c2ccc3ncnc(N(C)Cc4ccco4)c3c2)c1	.	.	.	.	7%	.
Cc1nn2c(C)c(C(=O)NCC(C)c3ccccc3)cnc2c1-c1ccccc1 (centres undefined)	?	.	.	-11%	.	.
O=C(CSc1nnc2ccc(-c3ccccn3)nn12)Nc1cccc(F)c1	16%	-7%	-45*	.	.	i
CCCCNC(=O)CSc1nc2nc(C)c(Cc3c(F)cccc3Cl)c(C)n2n1	18%	.	.	?	.	.
CCC(Oc1ccccc1)C(=O)Nc1ncc([N+](=O)[O-])s1 (centres undefined)	-91%	-31%	-3	-17%	13%	i
Cc1cc2ncn(-c3nnnn3-c3ccccc3)c2cc1C	18µM*	1%	-1	?	6%	i
CSc1nncc(/C(C)=N/O)n1	13%	0%	-57*	-6%	0%	i
O=C(COC(=O)CC1CC2CCC1C2)NC(=O)NCc1ccco1 (centres undefined)	14%	2%	-1	13µM*	10%	i
Cc1ccc(-c2cc(C(=O)NCCCN3CCOCC3)c3ccccc3n2)cc1C	2%	-6%	0	-11%	6.3µM*	i
COc1ccc(C(=O)N/N=C(\C)c2ccccn2)cc1OC	14%	8%	-5	-8%	0%	i
O=c1[nH][nH]c2c1[C@H](c1ccc(Cl)cc1)O[C@H](C1CC1)C2	11µM*	1%	1	.	.	i
O=C(c1cn(-c2ccccc2)nc1-c1ccncc1)N1CCCCC1	6%	5%	-1	-8%	2%	i
Cc1ccccc1N(C)C(=O)C1CCCN(c2ncnc3c2nc2n3CCCCC2)C1 (centres undefined)	17%	2%	-1	8%	-11%	i
O=C1OC(c2ccccc2)c2ccccc21 (centres undefined)	4%	6%	1	?	.	i
O=C(NC1CCSc2ccccc21)c1cccc([N+](=O)[O-])c1 (centres undefined)	13µM*	0%	-1	?	2%	i
CCOC(=O)c1sc(Nc2ccccc2Cl)nc1C	20µM*	-3%	0	-14%	2%	i
COc1ccc(OC)c(NC2=C(c3ccccc3)C(=O)c3ccccc32)c1	?	.	.	-6%	.	.
Cc1noc(C)c1-c1ccc2ncnc(NCc3ccc(C(F)(F)F)cc3)c2c1	.	.	.	-18%	.	.

Source: PubChem
